Several values for one entry are separate records, joined by “and”; a condition that tells them apart may be missing. Equal values may be shown once. Out of some 5,500 compounds screened, about 2,000 (36%) were called active. Roughly 18% stayed inconclusive and do not appear here. Cut-off read from the data, not from the text of the source: active = normalized growth mostly below about 0.91 (no sharp cut-off); inconclusive = no clear call, values can overlap the other calls; inactive = mostly above about 0.92. Some of the results follow.
Assay: chemical genetic growth profiling, strain panel (AID 1159580);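 note: tested at 20 µM; growth read once vehicle control cultures reached saturation at 30 °C; 1 = growth at the plate median or of vehicle wells; lower values mean less growth of the strain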
Settings: growth OD

Measured: normalized growth

COC(=O)COc1ccc(Cl)cc1Cl
inactive: S. cerevisiae deletion strains, locus YAL013W, strain DEP1, active compounds read low 1 | S. cerevisiae deletion strains, locus YBR021W, strain FUR4, active compounds read low 1.01 | S. cerevisiae deletion strains, locus YBR229C, strain ROT2, active compounds read low 1.01 | S. cerevisiae deletion strains, locus YCL029C, strain bik1, active compounds read low 1.02 | S. cerevisiae deletion strains, locus YDL035C, strain GPR1, active compounds read low 1.02 | S. cerevisiae deletion strains, locus YDL074C, strain BRE1, active compounds read low 1.03 | S. cerevisiae deletion strains, locus YDL101C, strain DUN1, active compounds read low 1.01 | S. cerevisiae deletion strains, locus YDL134C, strain PPH21, active compounds read low 1.01 | S. cerevisiae deletion strains, locus YDL185W, strain tfp1, active compounds read low 1.01 | S. cerevisiae deletion strains, locus YDL192W, strain arf1, active compounds read low 1.02 | S. cerevisiae deletion strains, locus YDR101C, strain arx1, active compounds read low 1.02 | S. cerevisiae deletion strains, locus YDR150W, strain NUM1, active compounds read low 1 | S. cerevisiae deletion strains, locus YDR162C, strain NBP2, active compounds read low 0.996 | S. cerevisiae deletion strains, locus YDR318W, strain mcm21, active compounds read low 1.02 | S. cerevisiae deletion strains, locus YDR388W, active compounds read low 1.02 | S. cerevisiae deletion strains, locus YDR502C, strain sam2, active compounds read low 1.02 | S. cerevisiae deletion strains, locus YEL061C, strain CIN8, active compounds read low 1 | S. cerevisiae deletion strains, locus YER110C, active compounds read low 1.01 | S. cerevisiae deletion strains, locus YER155C, strain BEM2, active compounds read low 1 | S. cerevisiae deletion strains, locus YER167W, strain BCK2, active compounds read low 1 | S. cerevisiae deletion strains, locus YGL078C, strain dbp3, active compounds read low 1.01 | S. cerevisiae deletion strains, locus YGL086W, strain mad1, active compounds read low 1 | S. cerevisiae deletion strains, locus YGL248W, strain PDE1, active compounds read low 1.01 | S. cerevisiae deletion strains, locus YGR078C, strain PAC10, active compounds read low 1.02 | S. cerevisiae deletion strains, locus YGR135W, strain pre9, active compounds read low 1.02 | S. cerevisiae deletion strains, locus YGR229C, strain SMI1, active compounds read low 1.01 | S. cerevisiae deletion strains, locus YGR252W, strain gcn5, active compounds read low 1.04 | S. cerevisiae deletion strains, locus YHR030C, strain SLT2, active compounds read low 1.01 and 1.04 | S. cerevisiae deletion strains, locus YHR079C, strain IRE1 (second series), active compounds read low 1.01 | S. cerevisiae deletion strains, locus YHR079C, strain IRE1, active compounds read low 1.03 | S. cerevisiae deletion strains, locus YHR094C, strain hxt1, active compounds read low 1.02 | S. cerevisiae deletion strains, locus YHR129C, strain ARP1, active compounds read low 1.01 | S. cerevisiae deletion strains, locus YHR200W, strain rpn10, active compounds read low 1.01 | S. cerevisiae deletion strains, locus YIL066C, strain RNR3, active compounds read low 1.02 | S. cerevisiae deletion strains, locus YIL073C, strain SPO22, active compounds read low 1.08 | S. cerevisiae deletion strains, locus YIL125W, strain kgd1, active compounds read low 1.01 | S. cerevisiae deletion strains, locus YIR030C, strain dcg1, active compounds read low 1.02 | S. cerevisiae deletion strains, locus YJL095W, strain BCK1, active compounds read low 1 and 1.05 | S. cerevisiae deletion strains, locus YJL134W, strain LCB3, active compounds read low 1 | S. cerevisiae deletion strains, locus YJL168C, strain set2, active compounds read low 1.02 | S. cerevisiae deletion strains, locus YJL187C, strain SWE1 (second series), active compounds read low 1.01 | S. cerevisiae deletion strains, locus YJR043C, strain POL32, active compounds read low 1.01 | S. cerevisiae deletion strains, locus YJR066W, strain TOR1, active compounds read low 0.975 | S. cerevisiae deletion strains, locus YJR075W, strain HOC1, active compounds read low 1.01 | S. cerevisiae deletion strains, locus YKL009W, strain mrt4, active compounds read low 1.03 | S. cerevisiae deletion strains, locus YKL068W, active compounds read low 1.01 | S. cerevisiae deletion strains, locus YKL085W, strain MDH1 (second series), active compounds read low 0.993 | S. cerevisiae deletion strains, locus YKL085W, strain MDH1, active compounds read low 0.993 | S. cerevisiae deletion strains, locus YKL190W, strain CNB1, active compounds read low 1.01 | S. cerevisiae deletion strains, locus YKR001C, strain vps1, active compounds read low 1.04 | S. cerevisiae deletion strains, locus YLR039C, strain RIC1, active compounds read low 1.02 | S. cerevisiae deletion strains, locus YLR058C, strain SHM2, active compounds read low 1.02 | S. cerevisiae deletion strains, locus YLR102C, strain apc9, active compounds read low 1.01 | S. cerevisiae deletion strains, locus YLR113W, strain HOG1, active compounds read low 0.974 | S. cerevisiae deletion strains, locus YLR262C, strain YPT6, active compounds read low 1.06 | S. cerevisiae deletion strains, locus YLR268W, strain sec22, active compounds read low 1.03 | S. cerevisiae deletion strains, locus YLR330W, strain CHS5, active compounds read low 1.01 | S. cerevisiae deletion strains, locus YLR342W, strain FKS1 (second series), active compounds read low 1.01 | S. cerevisiae deletion strains, locus YLR371W, strain rom2, active compounds read low 1.01 | S. cerevisiae deletion strains, locus YLR418C, strain cdc73, active compounds read low 1.04 | S. cerevisiae deletion strains, locus YML016C, strain PPZ1, active compounds read low 1.01 | S. cerevisiae deletion strains, locus YML032C, strain rad52, active compounds read low 1.02 | S. cerevisiae deletion strains, locus YML124C, strain tub3, active compounds read low 1.02 | S. cerevisiae deletion strains, locus YMR078C, strain ctf18, active compounds read low 1.03 | S. cerevisiae deletion strains, locus YMR223W, strain ubp8, active compounds read low 1.02 | S. cerevisiae deletion strains, locus YMR263W, strain SAP30, active compounds read low 1 | S. cerevisiae deletion strains, locus YMR307W, strain GAS1, active compounds read low 1.02 | S. cerevisiae deletion strains, locus YNL067W, strain RPL9B, active compounds read low 1 | S. cerevisiae deletion strains, locus YNL128W, strain TEP1, active compounds read low 1.01 | S. cerevisiae deletion strains, locus YNL153C, strain GIM3, active compounds read low 1.01 | S. cerevisiae deletion strains, locus YNL183C, strain NPR1, active compounds read low 0.969 | S. cerevisiae deletion strains, locus YNL233W, strain BNI4, active compounds read low 1 | S. cerevisiae deletion strains, locus YNL250W, strain rad50, active compounds read low 1.01 | S. cerevisiae deletion strains, locus YNL271C, strain bni1, active compounds read low 1 | S. cerevisiae deletion strains, locus YNL298W, strain CLA4, active compounds read low 1.04 | S. cerevisiae deletion strains, locus YNL307C, strain MCK1, active compounds read low 1.03 | S. cerevisiae deletion strains, locus YNL322C, strain KRE1, active compounds read low 1.01 | S. cerevisiae deletion strains, locus YNR052C, strain pop2, active compounds read low 1.03 | S. cerevisiae deletion strains, locus YOL006C, strain TOP1, active compounds read low 1.02 | S. cerevisiae deletion strains, locus YOL012C, strain htz1 1.19 | S. cerevisiae deletion strains, locus YOL147C, strain pex11, active compounds read low 1.01 | S. cerevisiae deletion strains, locus YOR061W, strain CKA2, active compounds read low 0.997 | S. cerevisiae deletion strains, locus YOR069W, strain VPS5, active compounds read low 1 | S. cerevisiae deletion strains, locus YOR136W, strain idh2, active compounds read low 1.02 | S. cerevisiae deletion strains, locus YOR144C, strain elg1, active compounds read low 1.02 | S. cerevisiae deletion strains, locus YOR184W, strain ser1, active compounds read low 1.03 | S. cerevisiae deletion strains, locus YOR231W, strain MKK1, active compounds read low 1.04 | S. cerevisiae deletion strains, locus YOR316C, strain cot1, active compounds read low 1.01 | S. cerevisiae deletion strains, locus YPL055C, strain LGE1, active compounds read low 1.02 | S. cerevisiae deletion strains, locus YPL241C, strain CIN2, active compounds read low 1 | S. cerevisiae deletion strains, locus YPL256C, strain CLN2, active compounds read low 1.05 | S. cerevisiae deletion strains, locus YPR119W, strain clb2, active compounds read low 1.01 | S. cerevisiae deletion strains, locus YPR141C, strain kar3, active compounds read low 1.01 | S. cerevisiae deletion strains, locus YPR163C, strain tif3, active compounds read low 1.02 | S. cerevisiae deletion strains, locus YPR167C, strain met16, active compounds read low 1.01 | S. cerevisiae deletion strains, strain wtn01, active compounds read low 1.01 | S. cerevisiae strains, strain wild type, active compounds read low 1

Source: PubChem BioAssay AID1159580 (chemical genetic matrix, 2015)
